Screening results deposited in PubChem by Broad Institute.
In the library only some 7.4% were active in any assay of this set; here they are far more common.
NOMO-1 viab: NOMO-1 AML cell viability reduction, primary screen, STK33 inhibitor project, CellTiter-Glo luminescence. 37,000 tested, 7.5% active. inhibition, % (no concentration beside the values). NOMO-1 AML viability, 72 h. AID 2330, 2010; in the data active = inhibition above about 80%; inconclusive = no clear call, values can overlap the other calls
PD-1 reversal: activators reversing PD-1 mediated T-cell inhibition, primary screen, luminescence, primary human CD4 T cells, PD-L1 beads. activation, % (concentration not given with the values). 29,000 tested, under 10 active. CellTiter-Glo 96 h; call rule not given here;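 note: 0% = median vehicle wells and 100% = positive control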
YB-1 expr inh: inhibitors of YB-1 gene expression, primary screen, cell-based, fluorescence; U2OS, qRT-PCR YB-1 vs CDIP delta delta Cp, 16 h; hits give high values; zero = DMSO, each unit about twofold; delta delta Cp (YB-1 minus CDIP) (concentration not given with the values); 30,000 tested, 0.37% active;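 active = delta delta Cp rounded down to an integer at or above 3, about 3 SD of DMSO wells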;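 note: higher means less YB-1 transcript or more CDIP transcript relative to DMSO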
Hedgehog inh: Hedgehog pathway signaling inhibitors, primary screen, luminescence, Shh-LIGHT2 cells, Gli-luciferase. Shh-LIGHT2 Gli-luciferase reporter, 30 h. inhibition, % (no concentration beside the values). 22,000 tested, 2.1% active. AID 2313, 2010;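 active = mean inhibition across valid replicates above about 65%, limit read from the data; inconclusive = mean under the limit, yet half or more replicates past it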;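 note: pathway switched on by Shh-conditioned medium diluted 1 in 25 in low serum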
MITF inh: inhibitors of MITF, primary screen, MITF inhibitor project, cell-based, luminescence | TRPM1 promoter luciferase, 24 h | AID 2240, 2010 | inhibition, % (test concentration not listed) | 37,000 tested, 0.28% active; in the data active = inhibition above about 85%; inconclusive = no clear call, values can overlap the other calls; inactive = below about 68%;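 note: human melanocyte line stably carrying TRPM1 promoter luciferase reporter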
An asterisk follows results filed as active.

O=C1N[C@@H](Cc2ccccc2)C(=O)N2[C@@H]1C[C@@H](C(=O)NCc1ccc(F)cc1)[C@H]2c1cccc(OCCO)c1 was read as YB-1 expr inh 0.28.
`Cc1ccc(S(=O)(=O)Nc2ccc3c(c2)C(=O)N([C@H](C)CO)C[C@H](C)[C@@H](CN(C)Cc2ccc(C(F)(F)F)cc2)OCCCC[C@@H](C)O3)cc1` gave NOMO-1 viab 112*, YB-1 expr inh 0.057 and MITF inh 47.
Screening O=C(COc1ccc([N+](=O)[O-])cc1)Nc1ccc2oc(-c3ccccc3Br)nc2c1 returned NOMO-1 viab -16 and MITF inh -16.
C[C@H](CO)N1C[C@H](C)[C@H](CN(C)Cc2ccc3c(c2)OCO3)Oc2ccc(NC(=O)Nc3ccc(C(F)(F)F)cc3)cc2C1=O was read as NOMO-1 viab 99*, PD-1 reversal 0, YB-1 expr inh 0.18, Hedgehog inh 8 and MITF inh 1.
Screening CC(C)c1ccccc1NC(=O)CSc1nnnn1-c1ccccc1 returned NOMO-1 viab 4 and MITF inh 1.
Screening C[C@H]1CN([C@@H](C)CO)C(=O)c2cc(NC(=O)CCC(F)(F)F)ccc2O[C@H]1CN(C)Cc1ccc(C(=O)Nc2ccccc2N)cc1 returned NOMO-1 viab 106*, PD-1 reversal -2, YB-1 expr inh 0.12 and MITF inh 5.
Screening O=C(CSc1ccc(F)cc1Cl)C12CC3CC(CC(C3)C1)C2 returned NOMO-1 viab 39, PD-1 reversal -1, YB-1 expr inh 7.2*, Hedgehog inh -7 and MITF inh -9.
C[C@@H]1CN([C@@H](C)CO)C(=O)Cc2cc(NC(=O)Nc3ccccc3)ccc2O[C@@H]1CN(C)Cc1ccc(Cl)c(Cl)c1 was read as NOMO-1 viab 103*, PD-1 reversal -3, YB-1 expr inh 0.076, Hedgehog inh -10 and MITF inh 42.
COc1ccc(CN(C)C[C@H]2Oc3c(NC(=O)Nc4ccc(OC)cc4)cccc3C(=O)N([C@H](C)CO)C[C@H]2C)cc1 was read as NOMO-1 viab 2, PD-1 reversal -1, YB-1 expr inh -0.24, Hedgehog inh -7 and MITF inh -27.
For CC(=O)Oc1ccc(-c2coc3cc(OC(C)=O)cc(OC(C)=O)c3c2=O)cc1 the results were NOMO-1 viab 29, PD-1 reversal 0, YB-1 expr inh 0.38, Hedgehog inh -60 and MITF inh -28.
Cc1cccc(NC(c2ccccc2C)c2ccc3ccc(C)nc3c2O)n1 (centres undefined) was read as NOMO-1 viab 121*, PD-1 reversal -13 and MITF inh 60.
For C[C@H](CO)N1C[C@H](C)[C@H](CN(C)Cc2ccc(Oc3ccccc3)cc2)Oc2ccc(NC(=O)CCC(F)(F)F)cc2C1=O the results were NOMO-1 viab 114*, PD-1 reversal -3, YB-1 expr inh -0.35, Hedgehog inh -7 and MITF inh 3.
Screening C[C@@H]1CN([C@@H](C)CO)C(=O)Cc2cc(NC(=O)Nc3ccc(C(F)(F)F)cc3)ccc2O[C@@H]1CN(C)S(=O)(=O)c1ccc(F)cc1 returned NOMO-1 viab 100*, PD-1 reversal -1, YB-1 expr inh 0.09, Hedgehog inh 12 and MITF inh 17.
`C[C@@H]1CN([C@@H](C)CO)C(=O)c2cc(NC(=O)Nc3cccc4ccccc34)ccc2O[C@H]1CN(C)CC1CCCCC1` gave NOMO-1 viab 56, PD-1 reversal -1, YB-1 expr inh 0.32, Hedgehog inh 34 and MITF inh -14.
For C[C@@H]1CN([C@H](C)CO)C(=O)c2cc(NC(=O)Cc3cn(C)c4ccccc34)ccc2O[C@H]1CN(C)Cc1ccc(C(=O)Nc2ccccc2N)cc1 the results were NOMO-1 viab 23, PD-1 reversal 0, YB-1 expr inh 0.56 and MITF inh 7.
`Cc1noc(C)c1NC(=O)N(C)C[C@@H]1Oc2ccc(NS(=O)(=O)c3cccs3)cc2CC(=O)N([C@@H](C)CO)C[C@@H]1C` gave NOMO-1 viab -4, YB-1 expr inh 15*, Hedgehog inh -9 and MITF inh -13.
For CC(C)[C@H]1C=C(C(=O)NCc2ccccc2)O[C@@H](OCc2ccc(CO)cc2)C1 the results were YB-1 expr inh 7.6*.
For COc1ccc(NC(=O)Nc2cccc3c2O[C@@H](CN(C)Cc2ccccc2)[C@H](C)CN([C@@H](C)CO)C3=O)cc1 the results were NOMO-1 viab 93*, PD-1 reversal -4, YB-1 expr inh -0.033, Hedgehog inh 11 and MITF inh 18.
For Cc1coc(C)c1C(=O)CC1(O)C(=O)N(Cc2ccc(Cl)cc2)c2ccccc21 (centres undefined) the results were NOMO-1 viab 70, PD-1 reversal -2 and MITF inh 6.
For O=c1c2ccccc2cnn1Cc1n[nH]c(=S)n1-c1ccc2c(c1)OCCO2 the results were NOMO-1 viab -2, PD-1 reversal 5 and MITF inh -4.
CC(=O)OCC(=O)[C@@]1(O)[C@H](C)C[C@H]2[C@@H]3CCC4=CC(=O)C=C[C@]4(C)[C@@]3(F)[C@@H](O)C[C@@]21C was read as NOMO-1 viab 15, PD-1 reversal -3, YB-1 expr inh 0.23, Hedgehog inh 82* and MITF inh -47.
CCOC(=O)C1CCCN(Cc2nc(N)nc(Nc3ccccc3)n2)C1 (centres undefined) was read as NOMO-1 viab 113*, PD-1 reversal 0 and MITF inh 6.
Screening C[C@H]1CN([C@@H](C)CO)C(=O)Cc2cc(NC(=O)Nc3ccc(C(F)(F)F)cc3)ccc2O[C@@H]1CN(C)Cc1ccc(C(=O)O)cc1 returned NOMO-1 viab 0, YB-1 expr inh -0.081, Hedgehog inh -10 and MITF inh 3.
`C[C@@H]1CN([C@H](C)CO)C(=O)c2cc(NS(=O)(=O)c3cccs3)ccc2O[C@H]1CN(C)S(=O)(=O)c1ccccc1` gave NOMO-1 viab 29, PD-1 reversal -2, YB-1 expr inh -0.16, Hedgehog inh 17 and MITF inh -10.
COc1ccc(S(=O)(=O)Nc2ccc3c(c2)C(=O)N([C@@H](C)CO)C[C@@H](C)[C@H](CN(C)S(=O)(=O)c2ccc(C)cc2)O3)cc1 was read as NOMO-1 viab -5, PD-1 reversal 1, YB-1 expr inh -0.25, Hedgehog inh -6 and MITF inh -2.
`C[C@@H]1CN([C@@H](C)CO)C(=O)Cc2cc(NS(=O)(=O)c3ccc(Cl)cc3)ccc2O[C@@H]1CN(C)Cc1ccccc1` gave NOMO-1 viab inconclusive, PD-1 reversal -2, YB-1 expr inh -0.15, Hedgehog inh 29 and MITF inh -14.
